Data: PubChem BioAssay AID2049 (The Scripps Research Institute Molecular Screening Center, 2009)
The source made the active and inactive calls. How the calls were made is not given here.

Tested on: BCL3
Experiment: STAT3 activation with BCL3 mRNA and toxicity – cell-based, STAT1 reporter, BCL3 qPCR, cytotoxicity, late-stage follow-up (AID 2049)
Conditions: human cell reporter; BCL3 mRNA qPCR, at 10 µM, stronger effect = higher value

| Compound | fold change | outcome |
| --- | --- | --- |
| CCCc1cc(C(=O)Nc2cc(OC)c(Cl)cc2OC)no1 | 1.3 | active |
| COc1cc(NC(=O)c2cc(C3CC3)on2)c(OC)cc1Cl | 2.07 | active; probe |
| COc1cc(NC(=O)c2cc(C(C)C)on2)c(OC)cc1Cl | 0.42 | inactive; active |
